In PubChem BioAssay (Tox21) one finds Potency and activity change, negative = cytotoxicity data, which are given here for 40 compounds.

Each structure is given as a SMILES string. Results filed as inconclusive are left out. A call without a number means that no potency is given here. A number with no mark means an inactive call. Active and inactive are the calls of the source. Calls come from the whole dose curve; as a rule, active = well fitted cell-killing curve with a large enough effect in the repeat runs; inconclusive = weak or mixed curves, or effect the other way; inactive = no such curve, though single readings can be large or run the other way.
Potency is the fitted concentration of half-maximal effect.

This assay in a line: Caspase-3/7 induction in CHO-K1 cells by small molecules, qHTS cell viability counter screen (AID 1346979). Note: nearly all actives have a fitted effect of over 35% in size. The following applies: CellTiter-Fluor fluorescence, 17 h; series mostly up to 92.4 µM. From the text: National Center for Advancing Translational Sciences [NCATS]
NIH Chemical Genomics Center [NCGC]
U.S. Environmental Protection Agency [EPA]
National Institutes of Environmental Health Sciences [NIEHS]
National Toxicology Program [NTP]
U.S. Food and Drug Administration [FDA]
Apoptosis is a process of programmed cell death and plays a central role in the development of multicellular organisms. It is a highly regulated process and induces cell death by activating caspases, which are the members of cysteine aspartic acid-specific protease (caspase) family. Caspases involved in apoptosis are classified by their mechanism of action as initiator caspases (caspase-2, -8, -9 and -10) and executioner caspases (caspase-3, -6, and -7). Inhibition of apoptosis results in number of cancers, autoimmune diseases, inflammatory diseases and viral infection. To identify small molecule compounds that induce apoptosis, a homogeneous, luminescent Caspase-Glo 3/7 assay was used. Wild type CHO-K1 cells were used to screen Tox21 libraries for identifying caspase-3/7 activity inducers. Also cytotoxicity of the compounds was tested in parallel by measuring the cell viability using CellTiter-Fluor assay system in the same wells.
Tox21 Assay Protocol Summary:
CHO-K1 cells were dispensed at 1,500 per well in 5uL of culture medium into white solid bottom 1536-well plates (Corning Life Sciences, Corning, NY) using a Multidrop Combi (Thermo Scientific, Waltham, MA) dispenser. The assay plates were incubated at 37 C and 5% CO2 for 5hr, and then 23nL of compounds dissolved in DMSO and positive control were transferred using a Pintool station (Wako, San Diego, CA). The assay plates were incubated at 37C and 5% CO2 for 17hr. For cytotoxicity read, after 16hr incubation at 37C, 1uL CellTiter-Fluor reagent (Promega Corporation, Madison, WI) was added to each well of the assay plates using Flying Reagent Dispenser (FRD, Aurora Discovery, San Diego, CA). After 1hr incubation at 37C and 5% CO2, the fluorescence signal was quantified using a ViewLux plate reader (PerkinElmer, Shelton, CT).
`CCOC1Oc2ccc(OS(C)(=O)=O)cc2C1(C)C` (stereo not given): the Potency entry was “inactive”.
As for `C=CCCC#N`, the Potency entry was “inactive”.
`CCOC(=O)CC(SP(=S)(OC)OC)C(=O)OCC` (stereo not given): the Potency result was “inactive”.
Regarding `CN1C(=O)COc2c(C(=O)NC3CN4CCC3CC4)cc(Cl)cc21` (stereo not given), the Potency result was “inactive”.
With `CCC1(c2cccc(O)c2)CCCCN(C)C1` (stereo not given), the Potency entry was “inactive”.
Turning to `C=CCN1CC[C@]23CCCC[C@H]2[C@H]1Cc1ccc(O)cc13`, the Potency result was “inactive”.
As to `CN(C)C(=O)Oc1cc(OC(=O)N(C)C)cc(C(O)CNC(C)(C)C)c1` (stereo not given), the Potency entry was “inactive”.
As for `CC(C)(C)NC[C@H](O)c1ccc(O)cc1Cl`, the Potency result was “inactive”.
For `CC(=O)OCC1=C(C(=O)O)N2C(=O)[C@@H](N)[C@H]2SC1`, the activity change, negative = cytotoxicity is 0.401% [at 19 µM].
For the compound `CN(CCO)CCO`, the Potency entry was “inactive”.
Still for that read-out and setting: the result for `CCN[C@@H](C)Cc1ccccc1` reads “inactive”; that for `COC(=O)c1ccccc1CS(=O)(=O)NC(=O)Nc1nc(OC)cc(OC)n1`, “inactive”.
The same measure, in the same setting: then `CNC(=O)O/N=C(/CSC)C(C)(C)C`, with “inactive”; and `C[C@H](N)C(=O)c1ccccc1`, with “inactive”; and `OCC(Cl)CCl` (stereo not given), with “inactive”.
Regarding `OP(O)c1ccccc1`, the Potency result is “inactive”.
`CCOC(=O)c1ncn2c1CN(C)C(=O)c1c(I)cccc1-2`: the Potency result is “inactive”.
Consider `CCC(C)C(C)(COC(N)=O)COC(N)=O` (stereo not given), for which the Potency entry was “inactive”.
In the case of `O=C(O)C(Br)(Br)Br`, the Potency entry was “inactive”.
Take `CC(=O)CN(CC(C)=O)N=O`: the Potency entry was “inactive”.
As for `COc1cc(CCN)cc(OC)c1OC`, the Potency entry is “inactive”.
On the same count and under the same terms, then `CCN(CC)CCOC(=O)C(O)(c1ccccc1)c1ccccc1`, with “inactive”.
Regarding `N#CN=C1SCCN1Cc1ccc(Cl)nc1`, the Potency result is “inactive”.
On the same count and under the same terms, the result for `CCC1(c2ccccc2)C(=O)N(COC)C(=O)N(COC)C1=O` reads “inactive”; that for `CCOC(=O)Nc1cccc(OC(=O)Nc2ccccc2)c1`, “inactive”; that for `O=CCCl`, “inactive”.
Still for that read-out and setting: the result for `CC(Cl)(Cl)Cl` reads “inactive”; that for `ClCCN1CCCC1`, “inactive”; that for `C=CCc1cc(OC)c2c(c1)OCO2`, “inactive”.
On to `c1ccc2c(c1)CCNC2`, for which the Potency result was “inactive”.
`CCN(CC)C1CCCCC1`: the Potency result is “inactive”.
`Cn1c(N)nc2c3cccnc3ccc21`: the Potency was 51.8 µM (active).
Turning to `C=CC=O`, the Potency entry is “inactive”.
With `BrCc1ccc(Br)cc1`, the Potency result is “inactive”.
Regarding `CCC(=O)OC1(c2ccccc2)CCN(C)CC1`, the Potency entry was “inactive”.
The same measure, in the same setting: the result for `CCN1CCCC1CNC(=O)C(O)(c1ccccc1)c1ccccc1` (stereo not given) reads “inactive”; that for `CCOC(=O)C(Cl)Cc1cc(-n2nc(C)n(C(F)F)c2=O)c(F)cc1Cl` (stereo not given), “inactive”; that for `C1CN2CCC1CC2`, “inactive”.
Consider `CCC1(c2ccccc2)CCC(=O)NC1=O` (stereo not given), for which the Potency entry was “inactive”.
In the case of `CCNP(=S)(OC)O/C(C)=C/C(=O)OC(C)C` (stereo not given), the Potency result is “inactive”.
